NSD2 HMT inh: NSD2 histone methyltransferase inhibitors, primary screen, biochemical, AlphaScreen, single concentration, set 2. inhibition, % at 12.5 µM. AID 743445, 2014. NSD2 peptide methylation, 120 min. actives 0.54% (n = 310,000); in the data active means inhibition above about 50%
Casp6 inh: human caspase-6 inhibitors, primary screen, biochemical, VEID-R110 fluorescence, single point, set 2; actives 0.53% (n = 350,000); inhibition, % at 12.5 µM; purified caspase-6, Z-VEID-R110 cleavage fluorescence; P55212;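 active means mean inhibition across replicates at least about 35%, with every replicate also reaching that limit, limit read from the data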;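 further: 0% = median of neutral control wells and 100% = no fluorescence left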
Target sequence (P55212 24-179 limits assumed): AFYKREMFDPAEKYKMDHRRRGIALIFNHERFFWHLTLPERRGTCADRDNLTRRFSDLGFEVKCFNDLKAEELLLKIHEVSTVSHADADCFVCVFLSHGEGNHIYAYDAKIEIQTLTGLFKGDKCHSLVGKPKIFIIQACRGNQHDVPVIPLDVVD
Target sequence (P55212 194-293 limits assumed): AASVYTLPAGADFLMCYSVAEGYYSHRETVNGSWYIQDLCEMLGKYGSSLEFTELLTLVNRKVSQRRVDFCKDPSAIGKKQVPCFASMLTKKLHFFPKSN
Glyco luc inh: increase of ERlucT glycosylation luciferase signal, primary screen, N-linked glycosylation inhibitor project, D54 ERlucT cells, luminescence, set 2 | reporter increase, % at 12.5 µM | AID 588692, 2011 | D54 ERlucT glycosylation luciferase reporter, 24 h; percent of 100 nM tunicamycin response | actives 0.23% (n = 360,000);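 active means mean luciferase reporter signal, scaled so untreated is 0 and the glycosylation-blocking control 100, at or above a set limit in every replicate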;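 further: luciferase carries N-glycosylation sites so blocking glycosylation raises the light; 0% = median of neutral control wells and 100% = median of 100 nM tunicamycin wells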
ALR H2O2 inh: inhibitors of human ALR sulfhydryl oxidase, primary screen, biochemical, H2O2 detection, HRP-luminol luminescence, single point. inhibition, % (no concentration beside the values). FAD-linked sulfhydryl oxidase ALR (Homo sapiens), P55789. actives 3.8% (n = 290,000). purified ALR, DTT oxidation. AID 485317, 2010;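 active means mean replicate inhibition above about 79%, with every replicate also reaching it, limit read from the data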
Target sequence (P55789 whole entry, looked up): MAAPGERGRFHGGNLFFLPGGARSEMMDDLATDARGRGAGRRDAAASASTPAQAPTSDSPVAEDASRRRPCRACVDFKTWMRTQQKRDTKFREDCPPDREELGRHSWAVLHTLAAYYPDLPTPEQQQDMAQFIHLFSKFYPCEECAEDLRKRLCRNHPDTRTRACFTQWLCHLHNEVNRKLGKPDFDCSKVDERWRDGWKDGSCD
Mot1-301 SUMO: yeast Mot1-301 growth rescue at high temperature, primary screen, SUMOylation pathway inhibitor project, S. cerevisiae, ATP luminescence, 38.5C. S. cerevisiae Mot1-301 growth rescue; percent above DMSO median, 100 means doubled. growth rescue, % at 18.8 µM. actives 1% (n = 320,000);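 active means every valid replicate shows activation above 250% relative to neutral control wells; inactive means the rest, any valid replicate at or below 250%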;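 further: OY570 slx delta 5 strain wells were the positive control but not used for scaling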
CDK5 inh: inhibitors of human CDK5/p35 kinase, primary screen, biochemical, single concentration. Cyclin-dependent kinase 5 (Homo sapiens) + Cyclin-dependent kinase 5 activator 1 (Homo …. Recombinant CDK5/p35, ADP-Glo luminescence, 60 min. inhibition, % at 10 µM. actives 0.01% (n = 330,000). AID 488839, 2010;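 active means highest replicate inhibition of at least 50% and at least 75% of replicates reaching 50%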;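 further: plate controls were DMSO neutral control for no effect and GW8510 at 10 µM for full effect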
Yeast Mot1 SUMO: growth restoration of Mot1-301 yeast on galactose, dose response, SUMO pathway inhibitor project, whole organism, S. cerevisiae, ATP luminescence, cherry-picked samples; shares compounds with Mot1-301 SUMO; S. cerevisiae Mot1-301 galactose growth, 24 h; -100 = growth of slx-deleted rescue strain; growth activity, percent, % at 42 µM; 2,300 tested, under 10 active;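 active means Signal drops as the depositor expects, and the fitted half-maximal dose is no more than ten times the top valid tested dose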;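 further: more negative values mean stronger growth rescue toward the control strain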
Starred values were filed as active, the others as inactive; ? = inconclusive; . = no result given; + = active, no number. Compounds with a hit are over-represented: about 3.9% of the library has one in this group of screens.

SMILES	NSD2 HMT inh	Casp6 inh	Glyco luc inh	ALR H2O2 inh	Mot1-301 SUMO	CDK5 inh	Yeast Mot1 SUMO
COc1ccccc1CNc1ncnc2nc[nH]c12	.	-4	2	-19	671*	0	0
CCNC(=O)Nc1ccc2c(c1)C(=O)N(C)[C@H]1CC[C@H](CC(=O)Nc3ccc(C)cc3)O[C@@H]1CO2	.	-6	.	.	.	.	.
Cc1c(OC(C)C(=O)N2C[C@H]3C[C@@H](C2)c2cccc(=O)n2C3)ccc2c3c(c(=O)oc12)CCCC3 (some centres not stated)	.	1	1	-4	684*	-2	1
CC(C)=CC(=O)N1CCCC(N2CCN(c3ccccc3C)CC2)C1 (configuration not stated)	1	1	0	.	-9	0	.
C=CCOC(=O)[C@H]1[C@@H]2C(=O)O[C@@H](c3ccccc3)[C@@H](c3ccccc3)N2[C@@H](c2ccc(OCCOC(=O)[C@H]3C[C@H]4C(=O)N[C@@H](CC(C)C)C(=O)N4[C@H]3c3cccc(OCCO)c3)cc2)[C@]12C(=O)Nc1ccccc12	.	1	.	.	.	.	.
CCC(CC)C(=O)N1CCCC(c2nc(-c3cccs3)no2)C1 (configuration not stated)	-6	.	2	-2	503*	1	1
CC(=O)C(C(c1ccccc1)c1c[nH]c2ccccc12)[N+](=O)[O-] (configuration not stated)	-1	2	18	25	402*	0	-1
Cn1nc(C(F)(F)F)cc1-c1ccc(/C=C(\C#N)C(=O)c2ccccc2)s1	1	-1	2	-34	104	0	.
CCOC(=O)c1ccc(NC(=S)NCCCN2CCOCC2)cc1	.	-17	0	-5	622*	-1	0
C[C@@H]1CN([C@@H](C)CO)C(=O)c2cc(NS(=O)(=O)c3cccs3)ccc2O[C@@H](C)CCCCO[C@@H]1CN(C)C(=O)Nc1ccccc1	.	-2	.	.	.	.	.
CC(C)(C)n1cnc2cc(NC(=O)c3ccc(Cl)cc3)ccc21	-3	-4	-9	74	562*	2	-1
CCC(=O)N1CC(=O)N2[C@H](CO)[C@@H](c3ccc(-c4ccccc4C)cc3)[C@H]2C1	.	1	.	.	.	.	.
COc1ccc(CCC(=O)Nc2ccc3c(c2)OCCO3)cc1	4	.	-1	-7	-3	1	.
CCOC(=O)CN1NC2(CCC(C(C)(C)C)CC2)NC1=S (configuration not stated)	1	.	0	0	500*	1	0
C[C@H]1CN([C@@H](C)CO)S(=O)(=O)c2ccc(C#CC(C)(C)O)cc2O[C@@H]1CN(C)C(=O)CC1CC1	.	2	.	.	.	.	.
C[C@@H]1CCCCO[C@H](CN(C)C(=O)Nc2ccc(C(F)(F)F)cc2)[C@@H](C)CN([C@@H](C)CO)C(=O)c2cc(NC(=O)Nc3ccccc3)ccc2O1	.	-1	.	.	.	.	.
CCN(CC)C(=O)Oc1ccc2c(c1)O/C(=C\c1ccco1)C2=O	5	17	0	-4	9	0	.
Cc1ccc(C(C(=O)NCC2CCCO2)N(Cc2ccccc2F)C(=O)Cn2nnc(-c3cccs3)n2)cc1 (configuration not stated)	0	.	1	.	371*	-2	0
Cc1ccc(N(C(=O)CCl)C(C(=O)NC2CCCCC2)c2cccnc2)cc1C (configuration not stated)	18	.	.	-1	369*	.	0
O=c1c2c3c(sc2n2cnnc2n1-c1ccccc1)N(Cc1ccccc1)CCC3	.	.	.	-17	445*	.	0
C[C@@H]1CN([C@H](C)CO)S(=O)(=O)c2ccc(-c3cccnc3)cc2O[C@H]1CN(C)C(=O)c1cccc(F)c1	.	1	.	.	.	.	.
COc1ccc2cc(C(=O)NCc3ccccc3)c(=Nc3ccc(C(=O)O)cc3)oc2c1	.	.	3	-2	-17	0	.
CCOc1ccc(C(=O)NCC2OCCc3ccccc32)cc1 (configuration not stated)	26	.	2	-5	748*	-1	0
CC(C)NC(=O)Nc1ccc2c(c1)C(=O)N([C@H](C)CO)C[C@@H](C)[C@H](CN(C)C)O2	.	-1	.	.	.	.	.
COc1ccc(/C=N/NC(=O)C2C3CCCCC32C)cc1OC (configuration not stated)	-1	-3	-3	-4	20	-2	.
SMILES	NSD2 HMT inh	Casp6 inh	Glyco luc inh	ALR H2O2 inh	Mot1-301 SUMO	CDK5 inh	Yeast Mot1 SUMO
Cc1[nH]n(-c2ccccc2)c(=O)c1C(C[N+](=O)[O-])c1ccc(Br)cc1 (configuration not stated)	32	.	1	41	524*	1	-1
CCOc1ccc(Cl)cc1S(=O)(=O)N1CCC(C(=O)NCc2cccnc2)CC1	1	-3	2	-1	366*	1	0
CC(C)CC#Cc1cnc2c(c1)C(=O)N([C@@H](C)CO)C[C@H](C)[C@@H](CN(C)Cc1ccccc1)O2	.	3	.	.	.	.	.
Cc1ccc(-n2nnnc2SCC#N)cc1	-1	0	0	-12	716*	0	0
CN(C)c1ccc(/C=N\Nc2ccccn2)cc1	5	-1	-12	?	458*	2	-1
O=C(NCc1ccco1)c1ccc(Br)c(S(=O)(=O)N2CCCCC2)c1	8	72*	-4	0	584*	0	2
Cc1c(N=Cc2ccncc2)c(=O)n(-c2ccccc2)n1C	0	.	1	24	-9	0	.
C[C@H](CO)N1C[C@H](C)[C@@H](CN(C)S(=O)(=O)c2cn(C)cn2)Oc2ccc(NC(=O)NC3CCCCC3)cc2CC1=O	.	2	.	.	.	.	.
Cc1ccccc1Nc1c([N+](=O)[O-])ccc2c1=NC1(CCCCC1)N=2	8	3	5	-6	768*	1	0
CCNc1nc(NCC)nc(SCCOC(=O)Nc2ccccc2)n1	1	.	-2	2	+	3	0
O=C(Nc1cccc(C(F)(F)F)c1)c1cccc(NS(=O)(=O)c2ccc(Br)c(C(=O)O)c2)c1	-4	-2	0	4	15	2	.
Cc1ccc(N2C(=O)c3cccc4c(N5CCN(C)CC5)ccc(c34)C2=O)c2cccnc12	.	.	.	15	702*	.	-1
CCN(CC)c1ccc(Nc2cc3n(c(=O)n2)CCc2cc(OC)c(OC)cc2-3)cc1	26	9	5	100*	+	4	0
CN(C)S(=O)(=O)c1cccc(NC(=O)COc2nc3ccccc3nc2N2CCOCC2)c1	-3	1	1	2	524*	-1	0

Screening results as filed in PubChem.
